# Reference: paper PMC11062922 (Nature Chemical Biology, 2023)
# Where two headings read alike, the source gives them in different places.
# Experiments:
# STK3 = conditions: read-out: apparent Kd, n = 1
# STK4 = conditions: read-out: apparent Kd, n = 1
# [1] = compound concentrations:100 nM and 1000 nM (sheet 'Lestaurtinib' of Supplementary Table 1),run:Lestaurtinib_02367_R1,Plate:MR003
# [2] = compound concentrations:100 nM and 1000 nM (sheet 'Lestaurtinib' of Supplementary Table 1),run:Lestaurtinib_02367_R2,Plate:MR003
# [3] = compound concentrations:100 nM and 1000 nM (sheet 'Lestaurtinib' of Supplementary Table 1),run:Lestaurtinib_02367_R3,Plate:MR003
# [4] = compound concentrations:100 nM and 1000 nM (sheet 'Lestaurtinib' of Supplementary Table 1),run:Lestaurtinib_02381_R1,Plate:MR004
# [5] = compound concentrations:100 nM and 1000 nM (sheet 'Lestaurtinib' of Supplementary Table 1),run:Lestaurtinib_02381_R2,Plate:MR004
# [6] = compound concentrations:100 nM and 1000 nM (sheet 'Lestaurtinib' of Supplementary Table 1),run:Lestaurtinib_02407_R3,Plate:MR005
# [7] = compound concentrations:100 nM and 1000 nM (sheet 'Lestaurtinib' of Supplementary Table 1),run:Lestaurtinib_02422_R1,Plate:MR006
# [8] = compound concentrations:100 nM and 1000 nM (sheet 'Lestaurtinib' of Supplementary Table 1),run:Lestaurtinib_02422_R2,Plate:MR006
# [9] = compound concentrations:100 nM and 1000 nM (sheet 'Lestaurtinib' of Supplementary Table 1),run:Lestaurtinib_02437_R1,Plate:MR007
# [10] = compound concentrations:100 nM and 1000 nM (sheet 'Lestaurtinib' of Supplementary Table 1),run:Lestaurtinib_02437_R2,Plate:MR007
# [11] = compound concentrations:100 nM and 1000 nM (sheet 'Lestaurtinib' of Supplementary Table 1),run:Lestaurtinib_02438_R1,Plate:MR008
# [12] = compound concentrations:100 nM and 1000 nM (sheet 'Lestaurtinib' of Supplementary Table 1),run:Lestaurtinib_02443_R1,Plate:MR009
# [13] = compound concentrations:100 nM and 1000 nM (sheet 'Lestaurtinib' of Supplementary Table 1),run:Lestaurtinib_02473_R2,Plate:MR010
substance,measurement,setting,value
Lestaurtinib,potency estimated from few doses,STK3; [1],39.1 nM
same,potency estimated from few doses,STK3; [2],37.3 nM
same,potency estimated from few doses,STK3; [3],42.9 nM
same,potency estimated from few doses,STK3; [4],32.9 nM
same,potency estimated from few doses,STK3; [5],38.2 nM
same,potency estimated from few doses,"STK3; compound concentrations:100 nM and 1000 nM (sheet 'Lestaurtinib' of Supplementary Table 1),run:Lestaurtinib_02407_R1,Plate:MR005",40 nM
same,potency estimated from few doses,"STK3; compound concentrations:100 nM and 1000 nM (sheet 'Lestaurtinib' of Supplementary Table 1),run:Lestaurtinib_02407_R2,Plate:MR005",29.8 nM
same,potency estimated from few doses,STK3; [6],30.1 nM
same,potency estimated from few doses,STK3; [7],51.1 nM
same,potency estimated from few doses,STK3; [8],62.7 nM
same,potency estimated from few doses,STK3; [9],38.1 nM
same,potency estimated from few doses,STK3; [10],50.7 nM
same,potency estimated from few doses,STK3; [11],29.8 nM
same,potency estimated from few doses,STK3; [12],41.6 nM
same,potency estimated from few doses,"STK3; compound concentrations:100 nM and 1000 nM (sheet 'Lestaurtinib' of Supplementary Table 1),run:Lestaurtinib_02443_R2,Plate:MR009",39.1 nM
same,potency estimated from few doses,"STK3; compound concentrations:100 nM and 1000 nM (sheet 'Lestaurtinib' of Supplementary Table 1),run:Lestaurtinib_02473_R1,Plate:MR010",47.3 nM
same,potency estimated from few doses,STK3; [13],42.2 nM
same,potency estimated from few doses,"STK3; compound concentrations:100 nM and 1000 nM (sheet 'Lestaurtinib' of Supplementary Table 1),run:Lestaurtinib_02482_R1,Plate:MR011",27.1 nM
same,potency estimated from few doses,"STK3; compound concentrations:100 nM and 1000 nM (sheet 'Lestaurtinib' of Supplementary Table 1),run:Lestaurtinib_02482_R2,Plate:MR011",44.7 nM
same,potency estimated from few doses,"STK3; compound concentrations:100 nM and 1000 nM (sheet 'Lestaurtinib' of Supplementary Table 1),run:Lestaurtinib_02482_R3,Plate:MR011",40.8 nM
same,potency estimated from few doses,"STK3; compound concentrations:100 nM and 1000 nM (sheet 'Lestaurtinib' of Supplementary Table 1),run:Lestaurtinib_02487_R1,Plate:MR012",28.6 nM
same,potency estimated from few doses,"STK3; compound concentrations:100 nM and 1000 nM (sheet 'Lestaurtinib' of Supplementary Table 1),run:Lestaurtinib_02487_R3,Plate:MR012",38.9 nM
same,potency estimated from few doses,"STK3; compound concentrations:100 nM and 1000 nM (sheet 'Lestaurtinib' of Supplementary Table 1),run:Lestaurtinib_02496_R1,Plate:MR013",45 nM
same,potency estimated from few doses,"STK3; compound concentrations:100 nM and 1000 nM (sheet 'Lestaurtinib' of Supplementary Table 1),run:Lestaurtinib_02496_R3,Plate:MR013",48.7 nM
same,potency estimated from few doses,"STK3; compound concentrations:100 nM and 1000 nM (sheet 'Lestaurtinib' of Supplementary Table 1),run:Lestaurtinib_02566_R2,Plate:MR014",41 nM
same,potency estimated from few doses,"STK3; compound concentrations:100 nM and 1000 nM (sheet 'Lestaurtinib' of Supplementary Table 1),run:Lestaurtinib_02566_R3,Plate:MR014",24.5 nM
same,potency estimated from few doses,"STK3; compound concentrations:100 nM and 1000 nM (sheet 'Lestaurtinib' of Supplementary Table 1),run:Lestaurtinib_02572_R2,Plate:MR015",50.4 nM
same,potency estimated from few doses,"STK3; compound concentrations:100 nM and 1000 nM (sheet 'Lestaurtinib' of Supplementary Table 1),run:Lestaurtinib_02572_R3,Plate:MR015",58.4 nM
same,potency estimated from few doses,"STK3; compound concentrations:100 nM and 1000 nM (sheet 'Lestaurtinib' of Supplementary Table 1),run:Lestaurtinib_02577_R1,Plate:MR016",36 nM
same,potency estimated from few doses,"STK3; compound concentrations:100 nM and 1000 nM (sheet 'Lestaurtinib' of Supplementary Table 1),run:Lestaurtinib_02577_R2,Plate:MR016",45 nM
same,potency estimated from few doses,"STK3; compound concentrations:100 nM and 1000 nM (sheet 'Lestaurtinib' of Supplementary Table 1),run:Lestaurtinib_02584_R1,Plate:MR017",38.6 nM
same,potency estimated from few doses,"STK3; compound concentrations:100 nM and 1000 nM (sheet 'Lestaurtinib' of Supplementary Table 1),run:Lestaurtinib_02584_R3,Plate:MR017",47.5 nM
same,potency estimated from few doses,"STK3; compound concentrations:100 nM and 1000 nM (sheet 'Lestaurtinib' of Supplementary Table 1),run:Lestaurtinib_02601_R1,Plate:MR018",59.1 nM
same,potency estimated from few doses,"STK3; compound concentrations:100 nM and 1000 nM (sheet 'Lestaurtinib' of Supplementary Table 1),run:Lestaurtinib_02601_R2,Plate:MR018",39.6 nM
same,potency estimated from few doses,"STK3; compound concentrations:100 nM and 1000 nM (sheet 'Lestaurtinib' of Supplementary Table 1),run:Lestaurtinib_02606_R2,Plate:MR019",46.2 nM
same,potency estimated from few doses,"STK3; compound concentrations:100 nM and 1000 nM (sheet 'Lestaurtinib' of Supplementary Table 1),run:Lestaurtinib_02606_R3,Plate:MR019",47.4 nM
same,potency estimated from few doses,"STK3; compound concentrations:100 nM and 1000 nM (sheet 'Lestaurtinib' of Supplementary Table 1),run:Lestaurtinib_02624_R1,Plate:MR020",53.2 nM
same,potency estimated from few doses,"STK3; compound concentrations:100 nM and 1000 nM (sheet 'Lestaurtinib' of Supplementary Table 1),run:Lestaurtinib_02624_R2,Plate:MR020",42.5 nM
same,potency estimated from few doses,"STK3; compound concentrations:100 nM and 1000 nM (sheet 'Lestaurtinib' of Supplementary Table 1),run:Lestaurtinib_02624_R3,Plate:MR020",40.4 nM
same,potency estimated from few doses,"STK3; compound concentrations:100 nM and 1000 nM (sheet 'Lestaurtinib' of Supplementary Table 1),run:Lestaurtinib_02724_R1,Plate:MR021",44.8 nM
same,potency estimated from few doses,"STK3; compound concentrations:100 nM and 1000 nM (sheet 'Lestaurtinib' of Supplementary Table 1),run:Lestaurtinib_02724_R2,Plate:MR021",42.8 nM
same,potency estimated from few doses,"STK3; compound concentrations:100 nM and 1000 nM (sheet 'Lestaurtinib' of Supplementary Table 1),run:Lestaurtinib_02724_R3,Plate:MR021",38.4 nM
same,potency estimated from few doses,"STK3; compound concentrations:100 nM and 1000 nM (sheet 'Lestaurtinib' of Supplementary Table 1),run:Lestaurtinib_02748_R1,Plate:MR024",35.8 nM
same,potency estimated from few doses,"STK3; compound concentrations:100 nM and 1000 nM (sheet 'Lestaurtinib' of Supplementary Table 1),run:Lestaurtinib_02748_R3,Plate:MR024",40.1 nM
same,potency estimated from few doses,"STK3; compound concentrations:100 nM and 1000 nM (sheet 'Lestaurtinib' of Supplementary Table 1),run:Lestaurtinib_02765_R1,Plate:MR026",38.6 nM
same,potency estimated from few doses,"STK3; compound concentrations:100 nM and 1000 nM (sheet 'Lestaurtinib' of Supplementary Table 1),run:Lestaurtinib_02765_R2,Plate:MR026",37.7 nM
same,potency estimated from few doses,"STK3; compound concentrations:100 nM and 1000 nM (sheet 'Lestaurtinib' of Supplementary Table 1),run:Lestaurtinib_02766_R3,Plate:MR027",42.9 nM
same,potency estimated from few doses,"STK3; compound concentrations:100 nM and 1000 nM (sheet 'Lestaurtinib' of Supplementary Table 1),run:Lestaurtinib_02768_R1,Plate:MR028",31.9 nM
same,potency estimated from few doses,"STK3; compound concentrations:100 nM and 1000 nM (sheet 'Lestaurtinib' of Supplementary Table 1),run:Lestaurtinib_02768_R3,Plate:MR028",40.1 nM
same,potency estimated from few doses,"STK3; compound concentrations:100 nM and 1000 nM (sheet 'Lestaurtinib' of Supplementary Table 1),run:Lestaurtinib_02795_R1,Plate:MR022",43.4 nM
same,potency estimated from few doses,"STK3; compound concentrations:100 nM and 1000 nM (sheet 'Lestaurtinib' of Supplementary Table 1),run:Lestaurtinib_02795_R2,Plate:MR022",27.8 nM
same,potency estimated from few doses,"STK3; compound concentrations:100 nM and 1000 nM (sheet 'Lestaurtinib' of Supplementary Table 1),run:Lestaurtinib_02795_R3,Plate:MR022",141 nM
same,potency estimated from few doses,"STK3; compound concentrations:100 nM and 1000 nM (sheet 'Lestaurtinib' of Supplementary Table 1),run:Lestaurtinib_02802_R1,Plate:MR029",22.4 nM
same,potency estimated from few doses,"STK3; compound concentrations:100 nM and 1000 nM (sheet 'Lestaurtinib' of Supplementary Table 1),run:Lestaurtinib_02802_R3,Plate:MR029",47.8 nM
same,potency estimated from few doses,"STK3; compound concentrations:100 nM and 1000 nM (sheet 'Lestaurtinib' of Supplementary Table 1),run:Lestaurtinib_02896_R1,Plate:MR030",38.8 nM
same,potency estimated from few doses,"STK3; compound concentrations:100 nM and 1000 nM (sheet 'Lestaurtinib' of Supplementary Table 1),run:Lestaurtinib_02896_R2,Plate:MR030",37.2 nM
same,potency estimated from few doses,"STK3; compound concentrations:100 nM and 1000 nM (sheet 'Lestaurtinib' of Supplementary Table 1),run:Lestaurtinib_02896_R3,Plate:MR030",37.9 nM
same,potency estimated from few doses,"STK3; compound concentrations:100 nM and 1000 nM (sheet 'Lestaurtinib' of Supplementary Table 1),run:Lestaurtinib_03172_R1,Plate:MR031",35 nM
same,potency estimated from few doses,"STK3; compound concentrations:100 nM and 1000 nM (sheet 'Lestaurtinib' of Supplementary Table 1),run:Lestaurtinib_03172_R3,Plate:MR031",39.7 nM
same,potency estimated from few doses,"STK3; compound concentrations:100 nM and 1000 nM (sheet 'Lestaurtinib' of Supplementary Table 1),run:Lestaurtinib_03252_R2,Plate:MR032",48.1 nM
same,potency estimated from few doses,"STK3; compound concentrations:100 nM and 1000 nM (sheet 'Lestaurtinib' of Supplementary Table 1),run:Lestaurtinib_03260_R3,Plate:MR033",36.6 nM
same,potency estimated from few doses,"STK4; compound concentrations:100 nM and 1000 nM (sheet 'Lestaurtinib' of Supplementary Table 1),run:Lestaurtinib_02339_R1,Plate:MR001",42 nM
same,potency estimated from few doses,"STK4; compound concentrations:100 nM and 1000 nM (sheet 'Lestaurtinib' of Supplementary Table 1),run:Lestaurtinib_02339_R2,Plate:MR001",40.1 nM
same,potency estimated from few doses,"STK4; compound concentrations:100 nM and 1000 nM (sheet 'Lestaurtinib' of Supplementary Table 1),run:Lestaurtinib_02339_R3,Plate:MR001",27.7 nM
same,potency estimated from few doses,"STK4; compound concentrations:100 nM and 1000 nM (sheet 'Lestaurtinib' of Supplementary Table 1),run:Lestaurtinib_02364_R1,Plate:MR002",35.9 nM
same,potency estimated from few doses,"STK4; compound concentrations:100 nM and 1000 nM (sheet 'Lestaurtinib' of Supplementary Table 1),run:Lestaurtinib_02364_R2,Plate:MR002",43 nM
same,potency estimated from few doses,"STK4; compound concentrations:100 nM and 1000 nM (sheet 'Lestaurtinib' of Supplementary Table 1),run:Lestaurtinib_02364_R3,Plate:MR002",43.2 nM
same,potency estimated from few doses,STK4; [1],35.7 nM
same,potency estimated from few doses,STK4; [2],35 nM
same,potency estimated from few doses,STK4; [3],39.1 nM
same,potency estimated from few doses,STK4; [4],35.8 nM
same,potency estimated from few doses,STK4; [5],36.2 nM
same,potency estimated from few doses,STK4; [6],33 nM
same,potency estimated from few doses,STK4; [7],44.8 nM
same,potency estimated from few doses,STK4; [8],50.1 nM
same,potency estimated from few doses,"STK4; compound concentrations:100 nM and 1000 nM (sheet 'Lestaurtinib' of Supplementary Table 1),run:Lestaurtinib_02422_R3,Plate:MR006",45.3 nM
same,potency estimated from few doses,STK4; [9],42 nM
same,potency estimated from few doses,STK4; [10],41.6 nM
same,potency estimated from few doses,"STK4; compound concentrations:100 nM and 1000 nM (sheet 'Lestaurtinib' of Supplementary Table 1),run:Lestaurtinib_02437_R3,Plate:MR007",4.01 nM
same,potency estimated from few doses,STK4; [11],36.6 nM
same,potency estimated from few doses,"STK4; compound concentrations:100 nM and 1000 nM (sheet 'Lestaurtinib' of Supplementary Table 1),run:Lestaurtinib_02438_R3,Plate:MR008",38.2 nM
same,potency estimated from few doses,STK4; [12],38.6 nM
same,potency estimated from few doses,"STK4; compound concentrations:100 nM and 1000 nM (sheet 'Lestaurtinib' of Supplementary Table 1),run:Lestaurtinib_02443_R3,Plate:MR009",36.6 nM
same,potency estimated from few doses,STK4; [13],44.6 nM
same,potency estimated from few doses,"STK4; compound concentrations:100 nM and 1000 nM (sheet 'Lestaurtinib' of Supplementary Table 1),run:Lestaurtinib_02473_R3,Plate:MR010",37.7 nM
